Consider 18 compounds from PubChem BioAssay (Tox21).

Assay [1] is described as follows: qHTS assay for identifying genotoxic compounds that show differential cytotoxicity against isogenic chicken DT40 cell lines with known DNA damage response pathways - wild type cell line (AID 743012). Further: nearly all actives have a fitted effect of over 60% in size. Further: potency means the concentration at half of the fitted maximal effect. An outline of the steps:
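Using parental DT40 (300 cells/well), compounds delivered in DMSO incubate 40 h at 37 C/5% CO2. CellTiter-Glo reagent then stands 30 min at room temperature, and luminescence gives cell viability.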

Assay [2] in a line: qHTS assay for identifying genotoxic compounds that show differential cytotoxicity against isogenic chicken DT40 cell lines with known DNA damage response pathways - Rev3 mutant cell line (AID 743014). Further: nearly all actives have a fitted effect of over 55% in size. Further: potency means the concentration at half of the fitted maximal effect.
The nature of assay [3]: qHTS assay for identifying genotoxic compounds that show differential cytotoxicity against isogenic chicken DT40 cell lines with known DNA damage response pathways - Rad54/Ku70 mutant cell line (AID 743015). Further: nearly all actives have a fitted effect of over 60% in size. Further: potency means the concentration at half of the fitted maximal effect. A general note: In qHTS, concentration-response curves come from the screen itself.
Assay [4] is described as follows: qHTS assay to identify small molecule antagonists of the androgen receptor (AR) signaling pathway - cell viability counter screen (AID 743033; further: nearly all actives have a fitted effect of over 45% in size).
The nature of assay [5]: qHTS assay to identify small molecule antagonists of the androgen receptor (AR) signaling pathway using the MDA cell line - cell viability counter screen (AID 743041; further: nearly all actives have a fitted effect of over 45% in size). Put shortly:
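MDA-kb2 AR-luc human breast carcinoma cells (MMTV-luciferase, AR/GR responsive) were treated with compounds plus R1881 agonist for 16 h at 37 °C. Viability was read as CellTiter-Fluor fluorescence in the same wells as the reporter assay.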

A short description of assay [6]: qHTS assay to identify small molecule antagonists of the thyroid receptor (TR) signaling pathway (AID 743065). Further: nearly all actives have a fitted effect of over 55% in size. Further: potency means the concentration at half of the fitted maximal effect. Put shortly: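 GH3.TRE-Luc rat pituitary cells carrying two TR response elements driving luciferase were plated for 4 h, given compound plus 1 nM T3 (final), and incubated 23.5 h at 37 C. ONE-Glo luminescence measured reporter inhibition; CellTiter-Fluor fluorescence tracked cytotoxicity.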

For assay [7], the system named is thyroid hormone receptor (rat, GH3 cells). The assay is described as follows: qHTS assay to identify small molecule agonists of the thyroid receptor (TR) signaling pathway (AID 743066; calls by dose curve).
Assay [8] in a line: qHTS assay to identify small molecule antagonists of the estrogen receptor alpha (ER-alpha) signaling pathway - cell viability counter screen (AID 743074; calls by dose curve; further: nearly all actives have a fitted effect of over 45% in size).
For assay [9], the target named is Estrogen receptor (Homo sapiens) (UniProt P03372). The assay is described as follows: qHTS assay to identify small molecule agonists of the estrogen receptor alpha (ER-alpha) signaling pathway (AID 743075; calls by dose curve).
For assay [10] the target is unchanged. Briefly: qHTS assay to identify small molecule agonists of the estrogen receptor alpha (ER-alpha) signaling pathway using the BG1 cell line (AID 743079). Further: nearly all actives have a fitted effect of over 20% in size.
Assay [11] in a line: qHTS assay to identify small molecule antagonists of the estrogen receptor alpha (ER-alpha) signaling pathway using the BG1 cell line (AID 743080; calls by dose curve;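 further: BG1 cells stimulated with 17beta-estradiol alongside compound; series mostly up to about 70 µM; nearly all actives have a fitted effect of over 25% in size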). An outline of the steps:
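BG1-Luc-4E2 cells (endogenous full-length ER-alpha, stable 4×ERE-luciferase) were starved 5 days in phenol-red-free medium with 10% charcoal-stripped FBS, plated 24 h, then given compound plus 17beta-estradiol for 21.5 h at 37 C; ONE-Glo luminescence read after 30 min.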

A short description of assay [12]: qHTS assay to identify small molecule antagonists of the estrogen receptor alpha (ER-alpha) signaling pathway using the BG1 cell line - cell viability counter screen (AID 743081).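 Further: compound given together with 17beta-estradiol as the ER stimulus; nearly all actives have a fitted effect of over 45% in size.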 Further: potency means the concentration at half of the fitted maximal effect.
Assay [13] deals with Aromatase (Homo sapiens) (UniProt P11511). Briefly: qHTS assay to identify aromatase inhibitors (AID 743083). Further: nearly all actives have a fitted effect of over 55% in size. Further: potency means the concentration at half of the fitted maximal effect.
Assay [14] is described as follows: qHTS assay to identify small molecule antagonists of the glucocorticoid receptor (GR) signaling pathway - cell viability counter screen (AID 720693). Further: nearly all actives have a fitted effect of over 55% in size. Further: potency means the concentration at half of the fitted maximal effect.
Assay [15] in a line: qHTS assay to identify small molecule antagonists of the thyroid receptor (TR) signaling pathway - cell viability counter screen (AID 743064). Further: nearly all actives have a fitted effect of over 50% in size. Further: potency means the concentration at half of the fitted maximal effect. Put shortly: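 In-well cytotoxicity read by CellTiter-Fluor (30 min, 37 C) following 23.5 h exposure of GH3 cells bearing a TRE-luciferase sensor. Compounds were added alongside 1 nM (final) T3 to drive TR transactivation.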
Assay [16] concerns the target Androgen receptor (Homo sapiens) (UniProt P10275). The assay is described as follows: qHTS assay to identify small molecule antagonists of the androgen receptor (AR) signaling pathway (AID 743035; active means well fitted inhibition curve with a large enough effect in the signal ratio in the repeat runs, not every such curve was filed as active; the % refers to the signal ratio; further: potency means the concentration at half of the fitted maximal effect). Put shortly: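 Using qHTS, AR-UAS-bla GripTite HEK293 cells received compound, then R1881, and were cultured 16 h at 37C/5% CO2 before a 2 h room-temperature LiveBLAzer B/G FRET substrate step and fluorescence measurement.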

For assay [17] the target is unchanged. The assay is described as follows: qHTS assay to identify small molecule agonists of the androgen receptor (AR) signaling pathway (AID 743036; active means well fitted activation curve with a large enough effect in the signal ratio in the repeat runs, with a control signal flat, not every such curve was filed as active; the % refers to the signal ratio; further: potency means the concentration at half of the fitted maximal effect). Put shortly:
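Activation was read as beta-lactamase FRET signal from LiveBLAzer B/G substrate, added for 2 h at room temperature. Before that, GeneBLAzer AR-UAS-bla GripTite (HEK293) cells had 16 h compound exposure at 37C.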

Assay [18] shares this target. The assay is described as follows: qHTS assay to identify small molecule agonists of the androgen receptor (AR) signaling pathway using the MDA cell line (AID 743040; further: nearly all actives have a fitted effect of over 20% in size). An outline of the steps: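 MDA-kb2 breast carcinoma cells stably carrying an MMTV-driven luciferase reporter (AR- and GR-responsive) were seeded and held 5 h at 37C, 0% CO2, then exposed to compounds in DMSO for 16 h. Luminescence was read 30 min after ONE-Glo addition.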

Assay [19] has the same target. Briefly: qHTS assay to identify small molecule antagonists of the androgen receptor (AR) signaling pathway using the MDA cell line (AID 743042; further: nearly all actives have a fitted effect of over 55% in size; further: potency means the concentration at half of the fitted maximal effect). An outline of the steps: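 MDA-kb2 cells (human breast carcinoma, stably carrying an MMTV-luciferase reporter responsive to AR and GR) were plated at 3,000 cells/well and preincubated 5 hr at 37C, then given compound plus R1881 agonist for 16 h. ONE-Glo luminescence was read.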

Assay [20] has as its target Estrogen receptor (Homo sapiens) (UniProt P03372). Briefly: qHTS assay to identify small molecule antagonists of the estrogen receptor alpha (ER-alpha) signaling pathway (AID 743069; active means well fitted curve in the direction sought with a large enough effect in the signal ratio in the repeat runs, not every such curve was filed as active; the % refers to the signal ratio). An outline of the steps: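 HEK293 cells stably carrying an ER-alpha-UAS-bla beta-lactamase reporter were pre-cultured overnight in 2% charcoal-stripped FBS medium. Test compounds in DMSO were added together with 17beta-estradiol for 18 hr at 37C. Read-out was fluorescence after 2 hr with LiveBLAzer B/G FRET substrate at room temperature.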

The structures appear in SMILES notation. Values joined by “and” are separate entries in the source; they are usually repeats but may differ in a detail not shown here. Identical values can stand only once. Inconclusive results are not listed. Active and inactive are the calls of the source. Unless noted, the call rests on the fitted dose curve; in most records, active means well fitted curve in the direction sought with a large enough effect in the repeat runs; inconclusive means weak or mixed curves; inactive means no such curve, though single readings can be large; an effect the other way counts as inactive or inconclusive.

Chain of Androgen receptor (Homo sapiens) (P10275 whole entry, looked up): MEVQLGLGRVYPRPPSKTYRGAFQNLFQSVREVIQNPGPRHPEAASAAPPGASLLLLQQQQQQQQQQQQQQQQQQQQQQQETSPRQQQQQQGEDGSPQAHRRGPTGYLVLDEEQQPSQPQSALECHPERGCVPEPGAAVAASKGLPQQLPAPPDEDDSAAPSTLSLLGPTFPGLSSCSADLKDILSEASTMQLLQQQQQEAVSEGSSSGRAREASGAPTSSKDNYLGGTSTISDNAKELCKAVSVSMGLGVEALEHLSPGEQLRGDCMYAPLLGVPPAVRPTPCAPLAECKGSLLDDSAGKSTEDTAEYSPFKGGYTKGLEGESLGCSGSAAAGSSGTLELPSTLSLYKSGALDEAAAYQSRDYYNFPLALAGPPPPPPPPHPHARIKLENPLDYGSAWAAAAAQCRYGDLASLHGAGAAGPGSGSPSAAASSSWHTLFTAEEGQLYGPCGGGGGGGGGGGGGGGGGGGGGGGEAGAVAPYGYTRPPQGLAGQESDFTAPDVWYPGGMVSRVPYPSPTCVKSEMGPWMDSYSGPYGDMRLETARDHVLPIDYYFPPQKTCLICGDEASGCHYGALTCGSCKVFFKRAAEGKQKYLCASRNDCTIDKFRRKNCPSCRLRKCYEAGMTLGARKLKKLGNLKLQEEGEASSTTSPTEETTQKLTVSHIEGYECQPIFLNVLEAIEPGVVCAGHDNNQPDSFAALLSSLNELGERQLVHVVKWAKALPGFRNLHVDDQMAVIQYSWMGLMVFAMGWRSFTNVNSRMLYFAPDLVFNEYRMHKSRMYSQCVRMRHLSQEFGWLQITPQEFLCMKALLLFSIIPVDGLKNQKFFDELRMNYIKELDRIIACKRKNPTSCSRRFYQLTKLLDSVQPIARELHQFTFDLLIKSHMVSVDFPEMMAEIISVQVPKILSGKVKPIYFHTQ
Chain of Estrogen receptor (Homo sapiens) (P03372 whole entry, looked up): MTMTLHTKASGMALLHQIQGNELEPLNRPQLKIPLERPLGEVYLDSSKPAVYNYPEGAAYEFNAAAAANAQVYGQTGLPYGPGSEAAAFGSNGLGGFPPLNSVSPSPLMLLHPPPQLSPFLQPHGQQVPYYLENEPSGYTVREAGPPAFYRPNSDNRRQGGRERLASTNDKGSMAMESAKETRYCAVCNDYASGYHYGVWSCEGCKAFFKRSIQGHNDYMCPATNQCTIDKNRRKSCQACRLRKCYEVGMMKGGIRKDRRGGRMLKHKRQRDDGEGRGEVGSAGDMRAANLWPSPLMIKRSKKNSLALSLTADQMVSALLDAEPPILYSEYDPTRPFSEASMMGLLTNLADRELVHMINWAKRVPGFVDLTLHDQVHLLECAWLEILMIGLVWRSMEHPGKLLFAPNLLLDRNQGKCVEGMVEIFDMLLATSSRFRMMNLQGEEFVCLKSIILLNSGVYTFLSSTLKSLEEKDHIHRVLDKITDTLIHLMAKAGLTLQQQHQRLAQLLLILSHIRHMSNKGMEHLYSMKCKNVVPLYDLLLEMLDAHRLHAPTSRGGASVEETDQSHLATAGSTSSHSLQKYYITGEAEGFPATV
Chain of Aromatase (Homo sapiens) (P11511 whole entry, looked up): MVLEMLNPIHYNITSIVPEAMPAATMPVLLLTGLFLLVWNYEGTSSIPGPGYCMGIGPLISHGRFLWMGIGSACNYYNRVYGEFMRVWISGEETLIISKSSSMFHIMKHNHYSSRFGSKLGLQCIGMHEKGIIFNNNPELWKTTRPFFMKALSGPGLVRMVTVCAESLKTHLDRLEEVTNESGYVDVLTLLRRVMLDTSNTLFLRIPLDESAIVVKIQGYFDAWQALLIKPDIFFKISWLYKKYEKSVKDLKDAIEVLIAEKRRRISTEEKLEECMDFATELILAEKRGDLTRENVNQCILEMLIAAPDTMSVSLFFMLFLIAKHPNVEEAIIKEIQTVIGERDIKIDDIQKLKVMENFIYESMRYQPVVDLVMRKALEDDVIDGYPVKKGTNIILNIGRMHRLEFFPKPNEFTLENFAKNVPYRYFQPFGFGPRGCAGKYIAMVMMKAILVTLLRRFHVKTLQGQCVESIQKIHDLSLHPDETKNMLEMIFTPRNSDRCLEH

On to `C[N+](C)(C)CCOC(=O)CCC(=O)OCC[N+](C)(C)C`, for which the Potency result in [1], in assay [2], in assay [3], in assay [4], in [5] and in assay [6] was “inactive” each time. The Potency entry in [7], in [8], in [9], in assay [10], in [11] and in assay [12] was “inactive” in each case. The Potency entry in assay [13] is “inactive”.

On to `CCOc1ccc(O)cc1`, for which the Potency entry in [14], in assay [4], in assay [5], in assay [15], in assay [6] and in [7] was “inactive” throughout. Moreover, the Potency result in assay [8], in assay [9], in assay [10], in assay [11], in assay [12] and in assay [13] was “inactive” each time. For the same compound, the Potency in assay [2] was 54.5 µM (active).

As to `CC(C)C[C@H]1C(=O)N2CCC[C@H]2[C@]2(O)O[C@](NC(=O)[C@@H]3C=C4c5cccc6[nH]c(Br)c(c56)C[C@H]4N(C)C3)(C(C)C)C(=O)N12`, the Potency in assay [1] is 5.31 µM (active) and 11.6 µM (active); in assay [2] it was 10.6 µM (active) and 7.34 µM (active); in assay [3] it was 7.5 µM (active) and 10.4 µM (active); in assay [6], 13.3 µM (active) and 16.4 µM (active). Further, the Potency entry in assay [4], in assay [5], in assay [7], in assay [8] and in assay [12] was “inactive” throughout.

In the case of `C[N+]1(C)CCC(OC(=O)C(O)(c2ccccc2)C2CCCC2)C1` (stereo not drawn), the Potency entry in assay [14], in assay [4], in [15], in assay [9], in assay [10] and in [11] was “inactive” in each case. Moreover, in [12], the Potency entry is “inactive”.

Consider `COS(=O)(=O)C(F)(F)F`, for which the Potency entry in [14], in [3], in assay [15], in assay [6], in assay [7] and in assay [8] was “inactive” each time. Besides, the Potency entry in [9], in assay [10], in [11], in [12] and in [13] was “inactive” in each case.

Take `CCCCCCCCCCCCCCCCCCOS(=O)(=O)O`: the Potency result in assay [3], in assay [4], in assay [5], in assay [7], in assay [8] and in assay [9] was “inactive” in each case. The Potency result in [10], in assay [11] and in [12] was “inactive” each time. The Potency in [6] was 48.6 µM (active).

On to `CCCCCCCCCCCC(=O)OC[C@@H](O)[C@H]1OC[C@H](OCCO)[C@H]1OCCO`, for which the Potency result in [14], in assay [5], in assay [15], in assay [7], in assay [8] and in [9] was “inactive” in each case. The Potency result in assay [10] and in assay [12] was “inactive” each time. For the same compound, the Potency in assay [2] is 53.2 µM (active).

As for `O=[N+]([O-])c1ccc2[nH]ncc2c1`, the Potency result in assay [14], in assay [3], in assay [4], in assay [5], in [15] and in assay [7] was “inactive” in each case. In addition, the Potency entry in assay [8], in [9], in assay [10], in assay [11], in assay [12] and in [13] was “inactive” in each case.

As for `Nc1cccc([N+](=O)[O-])c1`, the Potency entry in assay [1], in assay [2], in assay [3], in assay [4], in assay [16] and in assay [17] was “inactive” throughout. Moreover, the Potency result in [18], in assay [5], in [19], in [15], in assay [6] and in [7] was “inactive” in each case. For the same compound, the Potency entry in assay [8], in assay [9], in [10], in [11] and in [12] was “inactive” throughout.

In the case of `Cc1ccc(N=Nc2c(O)c(C(=O)O)cc3ccccc23)c(S(=O)(=O)O)c1`, the Potency entry in assay [14], in assay [4], in assay [5], in assay [7], in [8] and in assay [13] was “inactive” each time. In addition, the Potency in [3] was 13.3 µM (active); in assay [15] it was 26.5 µM (active); in assay [12], 16.7 µM (active).

For `C=C1C(=C/C=C2\CCC[C@]3(C)[C@@H]([C@H](C)/C=C/[C@@H](O)C4CC4)CC[C@@H]23)C[C@@H](O)C[C@@H]1O`, the Potency was 11.9 µM (active) in [1]; 11.9 µM (active) in assay [2]; 13.3 µM (active) in [3]; 26.6 µM (active) in assay [19]; 26.6 µM (active) in assay [6]. Also, the Potency entry in assay [4], in assay [17], in assay [18], in [8], in [9] and in [10] was “inactive” each time. Besides, the Potency result in [12] and in assay [13] was “inactive” each time.

On to `CC1=CC=C(C(C)C)CC1`, for which the Potency result in assay [14], in assay [2], in assay [4], in assay [5], in assay [15] and in assay [20] was “inactive” each time. Moreover, the Potency result in [8], in assay [9], in [10], in assay [11], in assay [12] and in assay [13] was “inactive” throughout.

Take `c1cc(CCCc2ccncc2)ccn1`: the Potency result in assay [14], in assay [15], in assay [7], in assay [20], in assay [8] and in [9] was “inactive” throughout. The Potency entry in assay [10], in [11] and in [12] was “inactive” throughout. In addition, in [13], the Potency was 13.7 µM (active).

Consider `CCC(C)(C)CC`, for which the Potency entry in assay [14], in assay [6], in [7], in assay [8] and in assay [12] was “inactive” each time.

On to `CC(=O)[O][Al]`, for which the Potency result in [14], in assay [2], in [3], in assay [7], in [8] and in assay [12] was “inactive” each time. Further, in assay [13], the Potency result is “inactive”.

On to `CN1CCC(=C2c3ccccc3Sc3ccccc32)CC1`, for which the Potency is 5.31 µM (active) in [1]; 5.96 µM (active) in [2]; 8.41 µM (active) in assay [3]; 26.8 µM (active) in [16]; 29.8 µM (active) in assay [19]; 5.96 µM (active) in [15]. The Potency entry in assay [17], in assay [18] and in [10] was “inactive” throughout.

On to `COC(=O)C1=C(C)NC(COC(N)=O)=C(C(=O)OC(C)C)C1c1cccc(Cl)c1Cl` (stereo not drawn), for which the Potency was 23.7 µM (active) in assay [1]; 23.7 µM (active) in assay [3]; 10.7 µM (active) in assay [17]; 26.6 µM (active) in [15]; 16.8 µM (active) in assay [6]; 29.8 µM (active) in [13]. Moreover, the Potency result in [4], in [18], in assay [5], in assay [19], in assay [8] and in assay [10] was “inactive” in each case. Besides, the Potency result in assay [11] was “inactive”.

As for `O=C(Nc1ccc(S(=O)(=O)N2CCOCC2)cc1)c1cc(Cl)ccc1NS(=O)(=O)c1ccc(Cl)s1`, the Potency in assay [14] was 16.9 µM (active); in assay [6], 18.8 µM (active). Moreover, the Potency result in [4], in assay [5], in assay [9], in assay [10], in assay [11] and in assay [12] was “inactive” in each case. Moreover, the Potency entry in assay [13] was “inactive”.
